Assay outcomes: PubChem, National Center for Advancing Translational Sciences (NCATS)
Compounds with a hit are over-represented: about 3.6% of the library has one in this group of screens.
Sm TGR inh: qHTS Assay for the Inhibitors of Schistosoma Mansoni Peroxiredoxins | purified TGR, DTNB reduction, TNB absorbance 405 nm | Potency, µM (titrated, usually from 114 µM), for the others: top-dose activity change, negative = inhibition, usual class: inhibitors | 3% of 360,000 active | AID 485364, 2010 | Schistosoma mansoni thioredoxin glutathione reductase (TGR), Q962Y6; also: nearly all actives have a fitted effect of over 60% in size
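TGR 20 nM + NADPH 100 uM (dispensed conc.), cpd preinc 15 min RT; start with NADPH (500 uM addition) then DTNB (15 mM addition). Kinetic TNB absorbance, 405 nm filter. Four-parameter Hill fit across titration.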
AmpC detergent: qHTS Inhibitors of AmpC Beta-Lactamase (assay with detergent); P00811; AmpC hydrolysis of nitrocefin, absorbance 480 nm, 0.01% Triton; Potency, µM (top dose mostly 114 µM), for the others: top-dose activity change, negative = inhibition, hits mostly inhibitors; 0.041% of 370,000 active; AID 485294, 2010;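 also: 0% = no-compound wells and -100% = no-enzyme wells; nearly all actives have a fitted effect of over 25% in size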
Target sequence (P00811 whole entry, looked up): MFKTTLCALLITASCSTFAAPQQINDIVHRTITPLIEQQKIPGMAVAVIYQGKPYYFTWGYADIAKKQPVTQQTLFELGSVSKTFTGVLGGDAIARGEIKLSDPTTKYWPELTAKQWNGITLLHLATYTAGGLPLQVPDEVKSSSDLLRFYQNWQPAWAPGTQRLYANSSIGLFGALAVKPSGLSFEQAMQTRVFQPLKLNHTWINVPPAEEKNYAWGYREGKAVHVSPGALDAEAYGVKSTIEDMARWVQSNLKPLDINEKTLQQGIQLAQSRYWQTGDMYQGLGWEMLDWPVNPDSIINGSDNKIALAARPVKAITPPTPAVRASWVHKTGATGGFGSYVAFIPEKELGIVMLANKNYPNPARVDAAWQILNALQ
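20 mM phosphate pH 7.0 + 0.01% (detergent screen) or 0.0001% Triton X-100; 5.3 nM AmpC reagent; cpd preinc 15 min RT; nitrocefin (800 uM stock) to start; A480 q20 s × 4 min; Activity was normalised to no-enzyme and no-compound control wells.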
AmpC no deterg: qHTS Inhibitors of AmpC Beta-Lactamase (assay without detergent); Potency, µM (highest dose often 57.1 µM), without a hit: at the highest dose activity change, negative = inhibition, hits mostly inhibitors; P00811; AmpC nitrocefin hydrolysis, absorbance 480 nm, 0.0001% Triton; 0.52% of 330,000 active;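 also: plate controls were no compound for no effect and no enzyme for full effect; nearly all actives have a fitted effect of over 20% in size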
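AmpC (5.3 nM in the dispensed reagent) in 20 mM phosphate pH 7.0 with 0.01% (detergent screen) or 0.0001% Triton X-100 was preincubated with compounds for 15 min at room temperature. Nitrocefin was then added from an 800 uM solution, and hydrolysis was followed at 480 nm.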
FBPA Giardia inh: qHTS Assay for Inhibitors of Fructose-1,6-bisphosphate Aldolase from Giardia Lamblia; 0.71% of 290,000 active; Potency, µM (series often up to 59.6 µM), inactives show at the highest dose activity, negative = inhibition, most hits filed as inhibitors; purified Giardia FBPA; also: nearly all actives have a fitted effect of over 55% in size
Target sequence (A8B2U2 whole entry, looked up): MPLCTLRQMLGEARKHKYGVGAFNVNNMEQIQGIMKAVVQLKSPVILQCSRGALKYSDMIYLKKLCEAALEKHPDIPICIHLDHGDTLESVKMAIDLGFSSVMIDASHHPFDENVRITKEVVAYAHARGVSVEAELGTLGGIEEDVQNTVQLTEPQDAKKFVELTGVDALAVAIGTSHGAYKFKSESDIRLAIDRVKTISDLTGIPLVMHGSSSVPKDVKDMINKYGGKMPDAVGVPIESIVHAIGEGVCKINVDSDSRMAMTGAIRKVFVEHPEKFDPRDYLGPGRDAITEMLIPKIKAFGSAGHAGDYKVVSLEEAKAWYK
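40 nM FBPA preincubated 10 min at RT with compound (up to 57.5 uM final), then substrate plus GAPDH/TPI/NAD/arsenate coupling and diaphorase/resazurin added. Fluorescence read after 20 min at RT, 525/598 nm.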
* marks the source's active call; other numbers are inactive results; ? = inconclusive; nt = no result given; [ ] = dose if it differs, or a comment. Calls follow the shape of the dose curve; as a rule, active = well fitted curve in the direction sought with a large enough effect; inconclusive = small, poorly fitted or top-dose-only effect, or another doubt; inactive = no such curve, though single readings can be large; an effect the other way counts as inactive or inconclusive. Unless noted, % is scaled to controls: 0 for no effect and ±100 for the full control effect; potency is read from the fitted curve at half-maximal effect.

SMILES	Sm TGR inh	AmpC detergent	AmpC no deterg	FBPA Giardia inh
Cc1ccc(C)c(CN2C(=O)c3ccccc3S(=O)c3ccc(C(=O)N4CCN(c5cccc(Cl)c5)CC4)cc32)c1 (stereo not given)	3%	19%	nt	nt
O=C(N=Nc1c(O)[nH]c2ccccc12)c1cc(NS(=O)(=O)c2cccs2)cc(NS(=O)(=O)c2cccs2)c1	11%	3%	16µM*	0%
COc1ccc(OC)c(-c2c3cc(O)c(=O)cc-3oc3cc(O)c(O)cc23)c1	?	-4%	28µM*	?
O=C(Cn1nc(-c2ccco2)ccc1=O)Nc1cc(Cl)ccc1Cl	5.6µM*	-16%	-14%	9%
NC(=O)Cn1c(=O)n(Cc2ccco2)c(=O)c2c3c(sc21)CCCCC3	7.1µM*	3%	-7%	-9%
Cc1nnc(N/N=C/c2ccco2)n1N	-6%	-8%	-8%	20µM*
CCC(=O)N1CCN(CCN=CC2=C(O)CC(c3ccc(OC)cc3)CC2=O)CC1 (stereo not given)	-19%	?	-10%	2%
CS(=O)(=O)N(CC(=O)Nc1ccc2c(c1)OCO2)Cc1ccccc1	-7%	-4%	?	5%
O=C(CCl)N1CCN(S(=O)(=O)c2ccc3c(c2)OCCCO3)CC1	16µM*	-5%	-19%	nt
COc1ccc2nc(NC(=O)c3cc(=O)c4cc(C)cc(C)c4o3)sc2c1	3%	-2%	nt	nt
Cc1noc(C)c1S(=O)(=O)N1CCC(C(=O)N2CCN(C3CCCC3)CC2)CC1	32µM*	1%	37%	-1%
O=C(COC(=O)CSc1ccc([N+](=O)[O-])cc1)NC1CCCCCCC1	-3%	?	32µM*	nt
CC1CCC/C(=C\Nc2ccc(O)cc2)C1=O (stereo not given)	40µM*	?	-25%	7.9µM*
Cc1ccc(-c2cc(C(=O)N3CCN(c4ccc(F)cc4)CC3)c3ccccc3n2)o1	45µM*	4%	19%	0%
CC[n+]1c(/C=C/C=C/c2ccc(N(C)C)cc2)sc2ccccc21	?	8%	-4%	-2%
Cn1c(O)c(/C=C2\C=Nc3ccccc32)c(=O)n(C)c1=O	-28%	-1%	-13%	3%
C=CCN(CC=C)S(=O)(=O)c1ccc(NC(=S)NC(=O)c2ccc(-c3ccccc3)cc2)cc1	-6%	-1%	-23%	-1%
NC(=O)CC(c1ccccc1)c1ccco1 (stereo not given)	-9%	-2%	-12%	1%
CC(C)(C)c1ccc(C(=O)Nc2cc(-c3nc4ccccc4o3)ccc2Cl)cc1	-2%	21%	nt	nt
CC1(C)Cc2c(c(-c3ccco3)nc3sc4c(NCCN5CCOCC5)ncnc4c23)CO1	40µM*	-10%	47%	-2%
Cc1oc(-c2ccccc2F)nc1CS(=O)(=O)CC(=O)NCc1ccco1	22µM*	-14%	-5%	4%
CCC1(C)Cc2c(C#N)c(N)n(-c3ccccc3)c(=S)c2CO1 (stereo not given)	7%	-1%	-11%	1%
Cc1cccc(C)c1NC(=O)COC(=O)CN1C(=O)C2CCCCC2C1=O (stereo not given)	2%	5%	-20%	nt
Cc1csc(=O)n1CC(=O)OCC(=O)NNC(=O)c1ccc(Cl)cc1	-19%	-17%	-11%	nt
Nc1c(C(=O)NCc2ccco2)sc2nc3c(cc12)C(=O)CCC3	8.9µM*	?	-38%	?
SMILES	Sm TGR inh	AmpC detergent	AmpC no deterg	FBPA Giardia inh
O=C(Oc1ccc2c(c1)OCO2)c1cc2c(s1)CCC2	-19%	-12%	16µM*	?
O=C(O)c1ccc2nc(-c3ccco3)c(-c3ccco3)nc2c1	0.5µM*	2%	-21%	6.3µM*
CN1C[C@H](CO)C=C2c3cccc4[nH]cc(c34)C[C@H]21	11µM*	4%	6%	-37%
COc1ccc2c(C)c(CC(=O)NCc3ccccc3Cl)c(=O)oc2c1OC	1%	-7%	nt	nt
CC[C@@H](C)[C@H](NC(=O)OC(C)(C)C)c1nnc(S(=O)(=O)Cc2cc(C)ccc2C)o1	2.8µM*	11µM*	?	-8%
CSCCC(NC(=O)c1cccc(C)c1)C(=O)Nc1sccc1C(N)=O (stereo not given)	?	0%	-24%	-10%
O=C(CCO)c1ccc(O)cc1	18µM*	5%	-29%	-14%
CN(Cc1ccco1)C(=O)C(Cc1ccccc1)NS(=O)(=O)c1ccc2c(c1)CCC(=O)N2 (stereo not given)	40µM*	-11%	-5%	4%
Cc1ccccc1CNC(=O)c1ccc(NC(=O)c2nsc3ccccc23)cc1	25µM*	-8%	nt	nt
Cc1cc(=O)oc2cc(NC(=S)NCc3cccnc3)ccc12	40µM*	2%	-35%	-1%
Cc1ccc(C)c(NC(=O)Cn2cnc3nc4c(cc3c2=O)CCCC4)c1	-11%	0%	nt	nt
Cc1ccc(CCNCc2c(C(=O)O)c(C)n(-c3ccccc3)c2C)cc1	?	0%	-2%	-16%
COC(=O)c1ccccc1NC(=O)N1CSC[C@H]1C(=O)OC	28µM*	-3%	2%	5%
CCOc1ccccc1NC(=O)COc1cccnc1[N+](=O)[O-]	nt	nt	-9%	nt
CC(=O)Nc1sc(N/N=C\c2ccco2)nc1-c1cccs1	?	3%	-26%	-29%
O=C(O)C12CC3CC(C1)CC(n1ncc(NCc4ccco4)c(Cl)c1=O)(C3)C2	2.8µM*	6%	-17%	-18%
CC(/C=N/NC(=O)c1cc(-c2ccccc2)nc2ccccc12)=C\c1ccco1	2%	-18%	-29%	?
N=c1c(S(=O)(=O)c2ccccc2)cc2c(=O)n3ccccc3nc2n1CCCN1CCOCC1	16µM*	?	97%	-16%
CC1CCCN(C(=O)c2ccc3c(=O)n(C4CCCC4)c(=S)[nH]c3c2)C1 (stereo not given)	-9%	-7%	-20%	?
CC(C)(C)c1ccc(Oc2ccc(NC(=O)CCC(=O)OCC(=O)c3ccccc3)cc2)cc1	3%	0%	nt	nt
CC(C)CN(C(=O)COc1ccc(C(C)(C)C)cc1)C1CCS(=O)(=O)C1 (stereo not given)	-2%	-14%	102%	nt
CCN(CC)C(NC(=O)c1ccccc1)C(=O)c1ccccc1 (stereo not given)	79µM*	-2%	-25%	-1%
CCCc1nc(SCC(=O)N2CCCc3ccccc32)c2c(=O)n(C)c(=O)n(C)c2n1	3%	-4%	40µM*	8%
FC(F)(F)c1cnc2c(c1)[nH]c(=S)n2-c1ccc(Cl)cc1	-13%	-6%	-33%	19%
O=C(CN1C(=O)NC2(CCCC2)C1=O)Nc1cc(S(=O)(=O)N2CCCCC2)ccc1Cl	nt	nt	-16%	nt
CCn1c(SCC(N)=O)nnc1-c1ccco1	-12%	-11%	-16%	7%
O=C(CCl)NC1CCCc2ccccc21 (stereo not given)	25µM*	7%	-9%	-1%
Cc1sc2nc(CN3CCCCC3)nc(Cl)c2c1C	50µM*	10%	-4%	-9%
